This is part of a sample that, as a whole, favours compounds with a hit. Of some 83,000 tested, about 20% had one in any assay.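 Values shown are percent growth following 48 h exposure of cells in 96-well plates to a single concentration of compound; below 10 was considered active.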 A number with no mark means an inactive call. The source made the active and inactive calls.
These compounds were tested on HL-60(TB) leukemia (assay: NCI-60 one-dose screen, 48 h (100 = growth as untreated, 0 = no growth, -100 = all killed)). Settings: 10 µM unless noted.
In the case of `O=C(/C=C/c1cccc(F)c1)c1cccc(OCCCOc2cccc(C(=O)/C=C/c3cccc(F)c3)c2)c1`, the growth was 68.3%. `COCCOc1ccc2ncc(C#Cc3cncc(C(=O)Nc4ccc(CN5CCN(C)CC5)c(C(F)(F)F)c4)c3)n2n1` showed a growth of 16.7%. `Cc1nc2cnc(N)c(C#Cc3cncc(C(=O)Nc4ccc(Cl)c(C(F)(F)F)c4)c3)c2nc1C` gave a growth of 15.8%. In the case of `COc1cc(-c2nnc(SCc3ccc(O)c4ncccc34)n2-c2ccccc2)cc(OC)c1OC`, the growth was -17.8% (active). With `CC(=C(c1ccc(OCCCN(C)C)cc1)c1ccc(OCCCN(C)C)cc1)c1ccc(Cl)cc1` the growth was 75.5%. With `CN(C)c1ccc(-c2c(NC(C)(C)C)nc3c(OCCc4ccccc4)cccn23)cc1` the growth was -32.7% (active). With `COc1ccc(NC(=O)[C@H](C)NC(=O)OC(C)(C)C)cc1C(=O)Nc1cccc(-c2cc(=O)c3c(OC)c(OC)c(OC)cc3o2)c1` the growth was 2.88% (active). Compound `Cc1ccccc1Nc1nc(SC(C)C)nc(-c2ccccc2)c1C#N` has a growth of 94.1%. For `CCCn1cnc2c(c1=N)C(c1ccc(Cl)cc1)c1sc3c(C)cccc3c1O2` (stereo not drawn), the growth was -20% (active). Work on `Cc1nc(-c2cc3ccccc3oc2=O)ccc1C(=O)/C=C/c1ccc(N2CCOCC2)cc1` yielded a growth of 38.7%. `O=C(CCCCCCNC(=O)C(O)(O)C(F)(F)F)Nc1ccc(Br)cc1` gave a growth of 10.4%. In the case of `CCC(CC)n1c(=O)c(SC2=NC3C(NN2)N(CC)C(=O)N3CC)c(C(=O)O)c2ccccc21` (stereo not drawn), the growth was 0.469% (active). With `C=CCSc1ccc2c(c1)C(N1CCNCC1)=Nc1ccccc1O2` the growth was 25.6% [8.25 µM].

— PubChem BioAssay (NCI)
